We go through 40 molecules from PubChem BioAssay (NCATS).

Records with an inconclusive call do not appear. A call without a number means that no potency is given here. Active and inactive are the calls of the source. The call rests on the fitted dose curve; in most records, active means well fitted cell-killing curve with a large enough effect; inconclusive means small, poorly fitted or top-dose-only effect, or effect the other way; inactive means no such curve, though single readings can be large or run the other way.
Potency means the concentration at half of the fitted maximal effect.

This assay can be described thus: Quantitative High-Throughput drug screen in 47 multiple myeloma cell lines against the NCATS MIPE library collection: KMS28PE_JCRB cell viability assay (AID 1918983). Further: nearly all actives have a fitted effect of over 35% in size. As to conditions: KMS28PE multiple myeloma viability, CellTiter-Glo ATP, 48 h; series mostly up to 45.8 µM. From the text:
PI: Beverly A. Mock Ph.D.
Laboratory of Cancer Biology and Genetics,
Center for Cancer Research, National Cancer Institute,
National Institute of Health, Bethesda, Maryland
Drug resistance and disease progression are common in multiple myeloma (MM) patients, underscoring the need for new therapeutic combinations. […] We hypothesized that effective combinations would reduce MYC expression and enhance p16 activity. […] These preclinical data identify potentially useful drug combinations for evaluation in drug-resistant MM and reveal potential mechanisms of combined drug sensitivity.
Described herein is the primary MIPE qHTS used to cherrypick compounds. Validated compounds were then further tested for potential synergistic activiy.
[1] Peat TJ, Gaikwad SM, Dubois W, Gyabaah-Kessie N, Zhang S, Gorjifard S, Phyo Z, Andres M, Hughitt VK, Simpson RM, Miller MA, Girvin AT, Taylor A, Williams D, D'Antonio N, Zhang Y, Rajagopalan A, Flietner E, Wilson K, Zhang X, Shinn P, Klumpp-Thomas C, McKnight C, Itkin Z, Chen L, Kazandijian D, Zhang J, Michalowski AM, Simmons JK, Keats J, Thomas CJ, Mock BA. Drug combinations identified by high-throughput screening promote cell cycle transition and upregulate Smad pathways in myeloma. Cancer Lett. 2023 Aug 1;568:216284. doi: 10.1016/j.canlet.2023.216284. Epub 2023 Jun 24. PMID: 37356470; PMCID: PMC10408729.
SEQUENCE No. (e.g., 1, 2, 3, etc.); […] (e.g., Cells, Incubation, Reagent, etc.); VALUE and DESCRIPTION.
1; Cells; 5 uL; white, solid bottom 1536-well Greiner assay plate.
2; Compounds; 23 nL; Kalypsis pin tool (Wako USA) equipped with a 1536-well pin head to transfer to the assay plates.
3; Incubation; 48 hours; 37C incubation.
4; Reagent;5uL; CellTiter Glo (Promega).
5; Detector; 425V; Luminescence; Viewlux PerkinElmer.
NOTES (numbers refer to Sequence numbers above)
1. The cell-based screening methods employed in this study were like those previously published. Briefly, the corresponding myeloma cell lines were screened in 1,536-well plates with 500 cells, 5-uL per well for inhibition of cell viability (assessed by measuring ATP levels with CellTiterGlo).
2. NCATS MIPE 4.0 library of approved and investigational drugs were added using the Kalypsis pin tool. Wells treated with DMSO only for 100% viability and media only for 0% viability were used as controls.
3. The assay plates were covered and incubated for 48 hours in a 37C, 5% CO2 incubator with controlled humidity.
4. After 48 hours, CellTilter-GloTM luminescent substrate mix (Promega) reagent was added to the assay plate and plates we incubated for 5 min at room temperature.
5. Signal was measured as median relative luminescence units on a ViewLux (PerkinElmer) multiplate reader.
[1] Heske CM, Davis MI, Baumgart JT, Wilson K, Gormally MV, Chen L, Zhang X, Ceribelli M, Duveau DY, Guha R, Ferrer M, Arnaldez FI, Ji J, Tran HL, Zhang Y, Mendoza A, Helman LJ, Thomas CJ. Matrix Screen Identifies Synergistic Combination of PARP Inhibitors and Nicotinamide Phosphoribosyltransferase (NAMPT) Inhibitors in Ewing Sarcoma. Clin Cancer Res. 2017 Dec 1;23(23):7301-7311. doi: 10.1158/1078-0432.CCR-17-1121. Epub 2017 Sep 12. PMID: 28899971; PMCID: PMC6636827.
(Cellular ATP, detected with luciferase, serves as a proxy for viable cell number.)
Take `CCN(C)C(=O)Oc1cccc([C@H](C)N(C)C)c1`: the Potency result was “inactive”.
For the molecule `CNC1CCCN(c2c(F)cc3c(=O)c(C(=O)O)cn(C4CC4)c3c2OC)C1` (stereo not given), the Potency entry is “inactive”.
Next, `Cc1ccc(S(=O)(=O)N[C@@H](Cc2ccccc2)C(=O)CCl)cc1`: 20.9 µM (active); `CCOC(=O)c1ccc(OC(=O)CCCCCN=C(N)N)cc1`: “inactive”; `Cc1cccc(N(C)C(=S)Oc2ccc3ccccc3c2)c1`: “inactive”.
For the molecule `CC(C)OC(=O)C(C(=O)OC(C)C)=C1SC=CS1`, the Potency result was “inactive”.
Turning to `CC(C)C[C@H](NC(=O)[C@H](CCc1ccccc1)NC(=O)CN1CCOCC1)C(=O)N[C@@H](Cc1ccccc1)C(=O)N[C@@H](CC(C)C)C(=O)[C@@]1(C)CO1`, the Potency was 0.003 µM (active).
`O=C(O)CSCC(=O)NC1CCSC1=O` (stereo not given): the Potency entry is “inactive”.
`CCCCc1oc2ccc(NS(C)(=O)=O)cc2c1C(=O)c1ccc(OCCCN(CCCC)CCCC)cc1`: the Potency was 20.9 µM (active).
Next, `CCCc1nc(C)c2c(=O)[nH]c(-c3cc(S(=O)(=O)N4CCN(CC)CC4)ccc3OCC)nn12`: 8.33 µM (active); `CO[C@@H]1[C@@H](OC(N)=O)[C@@H](O)[C@H](Oc2ccc3c(O)c(NC(=O)c4ccc(O)c(CC=C(C)C)c4)c(=O)oc3c2C)OC1(C)C`: 4.69 µM (active); `COc1ccc2c(c1)c(CC(=O)OCC(=O)O)c(C)n2C(=O)c1ccc(Cl)cc1`: “inactive”.
`CC(C)(C)C(=O)OCOP(=O)(COCCn1cnc2c(N)ncnc21)OCOC(=O)C(C)(C)C`: the Potency was 4.18 µM (active).
In the case of `O=NN(CCCl)C(=O)NC1CCCCC1`, the Potency entry was “inactive”.
For `CCn1cc(C(=O)O)c(=O)c2cc(F)c(N3CCN(C)CC3)cc21`, the Potency result is “inactive”.
Next, `COc1cccc(N(C)C(=S)Oc2ccc3c(c2)CCCC3)n1`: “inactive”; `CC(C)(C#N)c1cc(Cn2cncn2)cc(C(C)(C)C#N)c1`: “inactive”; `CC(N)C12CC3CC(CC(C3)C1)C2` (stereo not given): “inactive”.
Consider `CC(C)(C)NC(=O)[C@H]1CC[C@H]2[C@@H]3CC[C@H]4NC(=O)C=C[C@]4(C)[C@H]3CC[C@]12C`, for which the Potency result was “inactive”.
To `OCc1ccc(-c2nn(Cc3ccccc3)c3ccccc23)o1` belongs “inactive”; to `CC[C@H](NC(C)C)[C@H](O)c1ccc(O)c2[nH]c(=O)ccc12`, “inactive”; to `CCc1cc(C(N)=S)ccn1`, “inactive”.
Next, `CN1CCCC(n2nc(Cc3ccc(Cl)cc3)c3ccccc3c2=O)CC1` (stereo not given): 13.2 µM (active); `CS(=O)(=O)c1ccc([C@@H](O)[C@@H](CO)NC(=O)C(Cl)Cl)cc1`: “inactive”.
On to `COCCCOc1cc(C[C@@H](C[C@H](N)[C@@H](O)C[C@H](C(=O)NCC(C)(C)C(N)=O)C(C)C)C(C)C)ccc1OC`, for which the Potency result is “inactive”.
To `CCOC(=O)[C@H](CCc1ccccc1)N[C@H]1CCc2ccccc2N(CC(=O)O)C1=O` belongs 20.9 µM (active); to `S=P(N1CC1)(N1CC1)N1CC1`, “inactive”; to `CCC(=O)O[C@]1(C(=O)CCl)[C@@H](C)C[C@H]2[C@@H]3CCC4=CC(=O)C=C[C@]4(C)[C@@]3(F)[C@@H](O)C[C@@]21C`, “inactive”.
To `CC1=C(C(=O)O)N2C(=O)[C@@H](NC(=O)C(N)c3ccccc3)[C@H]2SC1` (stereo not given in full) belongs “inactive”.
To `COc1ccccc1OCC(O)COC(N)=O` (stereo not given) belongs “inactive”; to `Cc1cccc(Nc2ccncc2S(=O)(=O)NC(=O)NC(C)C)c1`, “inactive”; to `NC(=O)c1cccc(N)c1`, “inactive”.
Take `C[C@]12C=CC(=O)C=C1CC[C@@H]1[C@@H]2C(=O)C[C@@]2(C)[C@H]1CC[C@]2(O)C(=O)CO`: the Potency entry is “inactive”.
As to `CCN1CCCC1CNC(=O)c1cc(S(N)(=O)=O)ccc1OC` (stereo not given), the Potency entry is “inactive”.
As to `Nc1nc(F)nc2c1ncn2[C@@H]1O[C@H](CO)[C@@H](O)[C@@H]1O`, the Potency is 0.372 µM (active).
For the molecule `Oc1c(Cl)cc(Cl)c2cccnc12`, the Potency was 20.9 µM (active).
To `O=C(O)c1ccc(-n2nc(-c3ccccc3O)nc2-c2ccccc2O)cc1` belongs “inactive”; to `O=S(=O)(c1cccc2cnccc12)N1CCCNCC1`, 18.7 µM (active); to `NC1(c2ccc(-c3nc4ccn5c(=O)[nH]nc5c4cc3-c3ccccc3)cc2)CCC1`, 6.62 µM (active).
Next, `CC(C)NCC(O)c1ccc(NS(C)(=O)=O)cc1` (stereo not given): “inactive”.
